Only some compounds are listed: those with a hit (about 4.7% of all), similar ones and a draw of the others.
TRHR agonist: agonists of human TRH receptor | P34981 | TRHR cells, calcium flux fluo-8, FDSS agonist mode | activation, % at 2 µM | 360,000 tested, 0.18% active
Target sequence (P34981 whole entry, looked up): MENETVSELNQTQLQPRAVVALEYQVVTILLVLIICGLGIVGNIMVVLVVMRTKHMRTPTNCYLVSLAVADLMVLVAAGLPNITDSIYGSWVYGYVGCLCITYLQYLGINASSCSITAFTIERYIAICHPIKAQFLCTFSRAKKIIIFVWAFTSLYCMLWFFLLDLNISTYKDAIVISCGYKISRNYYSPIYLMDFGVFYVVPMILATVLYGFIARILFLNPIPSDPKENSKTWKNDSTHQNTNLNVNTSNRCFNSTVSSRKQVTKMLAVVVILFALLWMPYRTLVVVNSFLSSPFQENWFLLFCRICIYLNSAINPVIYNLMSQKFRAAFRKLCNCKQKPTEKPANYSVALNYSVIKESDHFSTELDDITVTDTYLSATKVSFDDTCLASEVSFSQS
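Steps: seed TRHR cells overnight; add fluo-8 no-wash Ca dye, RT 30 min–1.5 h; record 10 s baseline; pin-transfer compounds; monitor fluorescence 1 cycle/s for the agonist window. Calcium increases flag candidate agonists.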
D1 agonist: human D1 receptor agonism | HEK293 T-REx D1 cells, calcium flux, agonist mode | activation, % at 2 µM | 360,000 tested, 1% active
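Tetracycline-induced HEK293 TREx D1 cells, force-coupled to calcium signalling, were dye-loaded with a no-wash calcium kit. Compound was pin-added after a 10 s baseline. Fluorescence was read kinetically at 1 cycle/s for 180 s, with calcium rises flagged as agonism.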
D1 antagonist: human D1 dopamine receptor antagonism. activity change, negative = inhibition, % at 10 µM. P21728. 360,000 tested, 3.2% active. HEK293 TREx D1 cells, calcium flux, dopamine EC80; stronger effect = lower value; in the data active means activity change below about -30%
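Kinetic fluorescence of a calcium dye serves as the read-out. D1-expressing Hek293 Trex cells, induced overnight at 30 C, are exposed to compound for 180 s before an EC80 dopamine addition, then read 180 s further.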
D1 PAM: potentiators of human D1 dopamine receptor | P21728 | HEK293 TREx D1 cells, calcium flux, dopamine EC20 potentiation | potentiation, % at 10 µM | 360,000 tested, 0.036% active | AID 504651; in the data active means potentiation above about 30%
TRHR enhancer: allosteric enhancers of human TRH receptor | P34981 | TRHR cells, fluo-8 calcium fluorescence, EC20 TRH enhancement | enhancement, % at 2 µM | 360,000 tested, 0.66% active; in the data active means enhancement above about 30%
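Enhancer read-out: after compound pinning and an initial kinetic agonist-mode read, an EC20 of TRH (10 nM final) was injected and fluo-8 calcium signal (Ex 480/Em 530) followed at 1 s/cycle for 100 cycles in TRHR-expressing cells.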
Hits are given with their value. Unless noted, no stated cut-off is given here; in the data, active means activation above about 30%; inactive means the rest.

`CCCCOc1ccc(C(C)NC(=O)CN2C(=O)CSc3ccc(S(=O)(=O)N4CCOCC4)cc32)cc1` (stereo not drawn) gave TRHR agonist inactive, D1 agonist inactive, D1 antagonist inactive, D1 PAM inactive and TRHR enhancer inactive.
COc1ccc(C)cc1NS(=O)(=O)c1cc2c3c(c1)CC(=O)N3CCC2 was read as TRHR agonist inactive, D1 agonist inactive, D1 PAM inactive and TRHR enhancer inactive.
`CCOc1ccc(NC(=O)c2cnc3sc(N4CCOCC4)nn3c2=O)cc1` gave TRHR agonist inactive, D1 agonist inactive, D1 antagonist inactive, D1 PAM inactive and TRHR enhancer inactive.
Screening CCCCN1C(=O)/C(=C2/Sc3ccccc3N2C)S/C1=N\c1ncn[nH]1 returned TRHR agonist inactive, D1 agonist inactive, D1 antagonist -54.4, D1 PAM inactive and TRHR enhancer inactive.
CCc1ccc(C(=O)Cn2ncc(Cl)c(Cl)c2=O)cc1 was read as TRHR agonist inactive, D1 agonist inactive, D1 antagonist -30.7, D1 PAM inactive and TRHR enhancer inactive.
`COc1ccc(-c2cc(C(=O)N/N=C(\C)c3cccnc3)c3ccccc3n2)cc1` gave TRHR agonist inactive, D1 agonist inactive, D1 antagonist -58, D1 PAM inactive and TRHR enhancer inactive.
For COc1ccc(Cn2nnc3c(=O)[nH]c(C4CCCN(C(=O)c5ccccc5Cl)C4)nc32)cc1OC (stereo not drawn) the results were TRHR agonist inactive, D1 agonist inactive, D1 antagonist inactive, D1 PAM inactive and TRHR enhancer inactive.
`Cc1cc2[nH]c(=O)cc(-c3ccccc3)n2n1` gave TRHR agonist inactive, D1 agonist inactive, D1 antagonist inactive, D1 PAM inactive and TRHR enhancer inactive.
CSc1ccc(S(=O)(=O)NCC(=O)OCC(=O)N2CCCCC2C)cc1[N+](=O)[O-] (stereo not drawn) was read as TRHR agonist inactive, D1 agonist inactive, D1 antagonist inactive, D1 PAM inactive and TRHR enhancer inactive.
Screening Cn1c(=N)n(CC(=O)c2ccc(Br)s2)c2ccccc21 returned TRHR agonist inactive, D1 agonist inactive, D1 antagonist inactive, D1 PAM inactive and TRHR enhancer inactive.
CC(=O)N1CCc2c(sc3c2c(=O)n(-c2ccccc2Cl)c(=O)n3C)C1 was read as TRHR agonist inactive, D1 agonist inactive, D1 antagonist inactive, D1 PAM inactive and TRHR enhancer inactive.
Screening CC(=O)NC1CCCN(O)C(=O)/C=C(\C)CCOC(=O)C(NC(C)=O)CCCN(O)C(=O)/C=C(\C)CCOC(=O)C(NC(C)=O)CCCN(O)C(=O)/C=C(\C)CCOC1=O (stereo not drawn) returned TRHR agonist inactive, D1 agonist inactive, D1 antagonist inactive, D1 PAM inactive and TRHR enhancer 36.
`CCCCc1cc(=O)oc2cc(C)cc(O)c12` gave TRHR agonist inactive, D1 agonist inactive, D1 antagonist -35, D1 PAM inactive and TRHR enhancer inactive.
For CCOc1ccccc1CN1CCC(n2nccc2NC(=O)C2CCCC2)CC1 the results were TRHR agonist inactive, D1 agonist inactive, D1 antagonist inactive, D1 PAM inactive and TRHR enhancer inactive.
`CC1CCN(C(=O)Cn2cnc3c(cnn3C(C)(C)C)c2=O)CC1` gave TRHR agonist inactive, D1 agonist inactive, D1 antagonist inactive, D1 PAM inactive and TRHR enhancer 30.
For CC(=O)N1CCc2c(sc3c2c(=O)n(-c2cc(Cl)ccc2C)c(=O)n3Cc2ccccc2F)C1 the results were TRHR agonist inactive, D1 agonist inactive, D1 antagonist inactive, D1 PAM inactive and TRHR enhancer inactive.
For O=C(CCCc1ccccc1)Nc1ccccc1[N+](=O)[O-] the results were TRHR agonist inactive, D1 agonist inactive, D1 antagonist inactive, D1 PAM inactive and TRHR enhancer inactive.
Cc1ccc(C)c(NC(=O)CSc2nnc(CCCCCNC(=O)OC(C)(C)C)o2)c1 was read as TRHR agonist inactive, D1 agonist 35.7, D1 antagonist inactive, D1 PAM inactive and TRHR enhancer inactive.
`CC(C)COc1ccc(C(=O)NCC2OCCc3ccccc32)cc1` (stereo not drawn) gave TRHR agonist inactive, D1 agonist inactive, D1 antagonist -31, D1 PAM inactive and TRHR enhancer inactive.
`Cc1ccc(OC(=O)c2cccc(S(=O)(=O)N3CCN(C)CC3)c2)c(Br)c1` gave TRHR agonist inactive, D1 agonist inactive, D1 antagonist -32.2, D1 PAM inactive and TRHR enhancer inactive.
N/C(=N\OC(=O)c1ccncc1)c1cccc([N+](=O)[O-])c1 was read as TRHR agonist inactive, D1 agonist inactive, D1 antagonist inactive, D1 PAM inactive and TRHR enhancer 32.2.
Cc1nc2ccc([N+](=O)[O-])cc2c(=O)n1Cc1cccc(F)c1 was read as TRHR agonist inactive, D1 agonist inactive, D1 antagonist inactive, D1 PAM inactive and TRHR enhancer inactive.
`CN(CC(=O)N1CCCC1)S(=O)(=O)c1ccc(Cl)cc1` gave TRHR agonist inactive, D1 agonist inactive, D1 antagonist inactive, D1 PAM inactive and TRHR enhancer 30.
For CCOC(=O)N1CCc2c(sc3nc[nH]c(=O)c23)C1 the results were TRHR agonist inactive, D1 agonist inactive, D1 antagonist -30.8, D1 PAM inactive and TRHR enhancer inactive.
`CCOc1ccc(OCCCCn2cnc3ccccc3c2=O)cc1` gave TRHR agonist inactive, D1 agonist inactive, D1 antagonist -42, D1 PAM inactive and TRHR enhancer inactive.
`O=C(C1CCC(CNS(=O)(=O)c2cccs2)CC1)N1CCN(c2ccc(F)cc2)CC1` (stereo not drawn) gave TRHR agonist inactive, D1 agonist inactive, D1 antagonist inactive, D1 PAM inactive and TRHR enhancer inactive.
O=C(c1cccc([N+](=O)[O-])c1)N1CCN(Cc2ccc3c(c2)OCO3)CC1 was read as TRHR agonist inactive, D1 agonist inactive, D1 antagonist -30.5, D1 PAM inactive and TRHR enhancer inactive.
For Cc1cc(=O)oc2c3c(cc(OCC(=O)NCc4ccncc4)c12)OC(C)(C)CC3 the results were TRHR agonist inactive, D1 agonist inactive, D1 antagonist inactive, D1 PAM inactive and TRHR enhancer inactive.
For O=C(CCCOc1ccccc1)NCCc1ccccc1 the results were TRHR agonist inactive, D1 agonist inactive, D1 antagonist inactive, D1 PAM inactive and TRHR enhancer inactive.
`O=C(CSc1ncnc2c1cnn2-c1ccccc1)NC1CCCC1` gave TRHR agonist inactive, D1 agonist inactive, D1 antagonist -91, D1 PAM inactive and TRHR enhancer inactive.
Screening Cc1nc2c3ccccc3nc(NNC(=O)CCC(=O)N3CCN(c4cccc(Cl)c4)CC3)n2n1 returned TRHR agonist inactive, D1 agonist inactive, D1 antagonist inactive, D1 PAM inactive and TRHR enhancer inactive.
`Cc1ccc(-n2c(=O)c3c4c(sc3n(Cc3ccccc3C)c2=O)CCC4)cc1C` gave TRHR agonist inactive, D1 agonist inactive, D1 antagonist -72.0, D1 PAM inactive and TRHR enhancer inactive.
`O=C(Cn1nnc(-c2ccccc2)n1)Nc1cccc(S(=O)(=O)N2CCCC2)c1` gave TRHR agonist inactive, D1 agonist inactive, D1 antagonist inactive, D1 PAM inactive and TRHR enhancer inactive.

Screening results as filed in PubChem BioAssay.
